Source: PubChem BioAssay
PfG6PD inh – PfG6PD (Plasmodium falciparum) enzyme inhibition | hit rate 0.78% among 350,000 | PfGluPho enzyme, NADPH resazurin-diaphorase fluorescence | AID 504690 | inhibition, % at 20 µM;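 active = inhibition reaching at least a set limit at 20 µM in the primary screen, cut at about 59% in these data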;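 note: 0% = DMSO wells with substrate and 100% = DMSO wells lacking glucose-6-phosphate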
M18AAP inhibitor – blocks P. falciparum M18 aspartyl aminopeptidase. recombinant PfM18AAP, H-Glu-NHMec fluorogenic cleavage. inhibition, % at 7.35 µM. hit rate 1.2% among 290,000;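 active = inhibition above the campaign mean inhibition over all tested compounds plus 3 SD, cut at about 28% in these data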;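 note: 0% = plate median of test compound wells and 100% = 2 mM ZnCl2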
Yeast superoxide – yeast age-related superoxide inhibition as caloric restriction mimetic; S. cerevisiae aged cells, superoxide DHE fluorescence; active compounds read low; superoxide response (% of plate mean), % at 10 µM; hit rate 0.18% among 330,000;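 active = superoxide response under a set limit, about three screen SD below normal, cut at about 65% in these data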;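 note: yeast aged for seven days with compound at 30 °C before DHE staining; 100% = average MFI of all compound-treated wells on the plate with controls excluded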
APOBEC3A inh – inhibitors of human APOBEC3A DNA deaminase; P31941; recombinant A3A, FAM/TAMRA ssDNA deamination fluorescence; inhibition, % at 20 µM; hit rate 0.41% among 330,000; AID 493011;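 active = at least 40% inhibition at 20 µM here, with at most 30% in a related deaminase screen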;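 note: plate controls were A3A with DMSO for no effect and wells lacking A3A enzyme for full effect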
Target sequence (P31941 whole entry, looked up): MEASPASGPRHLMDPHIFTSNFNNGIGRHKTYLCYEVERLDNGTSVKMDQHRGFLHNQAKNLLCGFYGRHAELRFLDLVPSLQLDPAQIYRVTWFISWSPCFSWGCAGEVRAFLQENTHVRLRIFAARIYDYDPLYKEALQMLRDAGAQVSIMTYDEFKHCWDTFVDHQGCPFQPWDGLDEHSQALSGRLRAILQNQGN
A3G deaminase – inhibitors of human APOBEC3G DNA deaminase; Q9HC16; recombinant A3G, ssDNA deamination FAM/TAMRA fluorescence; inhibition, % at 20 µM; hit rate 0.28% among 330,000;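 active = inhibition of at least 40% at 20 µM, with no more than 30% in the related APOBEC3A deaminase screen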;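 note: plate controls were DMSO wells with A3G for no effect and wells lacking A3G enzyme for full effect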
Target sequence (Q9HC16 whole entry, looked up): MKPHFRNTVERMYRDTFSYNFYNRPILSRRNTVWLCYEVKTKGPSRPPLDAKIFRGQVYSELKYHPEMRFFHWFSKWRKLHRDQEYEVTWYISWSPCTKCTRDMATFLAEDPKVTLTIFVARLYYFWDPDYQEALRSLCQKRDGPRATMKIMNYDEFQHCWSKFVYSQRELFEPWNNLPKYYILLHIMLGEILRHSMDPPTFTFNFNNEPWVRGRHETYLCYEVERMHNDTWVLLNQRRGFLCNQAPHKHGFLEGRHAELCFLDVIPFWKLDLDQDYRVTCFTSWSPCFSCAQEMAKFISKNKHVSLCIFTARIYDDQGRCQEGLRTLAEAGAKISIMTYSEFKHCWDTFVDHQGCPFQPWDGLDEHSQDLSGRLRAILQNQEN
APOBEC3A confirm – APOBEC3A (human) deaminase inhibition, confirmed; shares compounds with APOBEC3A inh; recombinant A3A, ssDNA deaminase UDG fluorescence assay; inhibition, % at 20 µM; hit rate 63% among 1,400;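 active = inhibition reaching a set limit, 80% of the first screen's cutoff, at 20 µM in any replicate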;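 note: plate controls were DMSO wells with A3A for no effect and wells lacking A3A enzyme for full effect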
UDG A3A counter – inhibits UDG, flagging false APOBEC3A inhibitors; shares compounds with APOBEC3A inh; UDG counterscreen, FAM/TAMRA uracil oligo fluorescence; 1,000 tested, under 10 active; AID 504714; inhibition, % at 20 µM; call rule not given here
A3G conf – confirmation of human APOBEC3G DNA deaminase inhibitors; AID 493152; recombinant A3G ssDNA deaminase, UDG/FAM-TAMRA fluorescence; inhibition, % at 20 µM; shares compounds with A3G deaminase; hit rate 72% among 890;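 active = inhibition reaching a set limit in any replicate at 20 µM, the limit being 80% of the first screen's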
UDG ctr A3G – E. coli UDG inhibition in APOBEC3G counter-screen | inhibition, % at 20 µM | AID 504715 | shares compounds with A3G deaminase | UDG counterscreen, FAM/TAMRA oligo fluorescence | 710 tested, under 10 active;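 active = compounds giving 40% or more inhibition at 20 µM in any one of the three replicates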;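 note: plate controls were DMSO wells with UDG and oligo for no effect and DMSO wells lacking both for full effect; inhibitors lower the FAM signal released by uracil excision and alkaline cleavage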
Active calls of the source: *; nt = no result given; ! = a repeat was not active. Rows were chosen to be rich in hits. Some 2.4% of all compounds tested hit in one or more screens of this group.

SMILES | PfG6PD inh | M18AAP inhibitor | Yeast superoxide | APOBEC3A inh | A3G deaminase | APOBEC3A confirm | UDG A3A counter | others
Cc1cc(C(=O)OCC(=O)Nc2ccc(F)cc2)c(C)n1C1CC1 | 7 | nt | 92 | -2 | -4 | nt | nt
CC(=O)c1ccc2c(c1)C1C(Cl)C(Sc3ccccc3[N+](=O)[O-])CC1C(c1ccccc1)N2 (stereo not given) | 34 | 17 | 95 | -7 | 32 | nt | nt
CCN1C(=O)NC(=O)/C(=C\c2cn(CC(=O)N3CCCCC3C)c3ccccc23)C1=O (stereo not given) | -1 | 16 | 90 | 0 | -4 | nt | nt
O=C(OCc1ccccc1)N1CCC2CC1c1cc(N3Cc4ccccc4-n4nncc4C3)ccc12 (stereo not given) | 16 | nt | nt | nt | nt | nt | nt
CCCC[N+]12CCC(CC1)C(C(O)(c1ccccc1)c1ccccc1)C2 (stereo not given) | -5 | -15 | 98 | 41* | 14 | 64* | -3
OCC1CN1C1CCCCC1 (stereo not given) | 4 | nt | nt | nt | nt | nt | nt
CC1([N+](=O)[O-])COP(=O)(NC2CC2)OC1 (stereo not given) | -12 | nt | nt | nt | nt | nt | nt
CC(O)C1C=CC=CC(=O)OC2CC3OC4C5OC5(C)C(O)CC4(COC(=O)C(O)C(C)CCO1)C2(C)C31CO1 (stereo not given) | -3 | nt | nt | nt | nt | nt | nt
CC[N+](C)(CC)CCCOC(=O)C(O)(c1ccccc1)C1CCCCC1 (stereo not given) | 17 | -2 | 88 | 50* | 17 | 81* | -1
C[N+]12CCC(CC1)C(=C(c1ccccc1)c1ccccc1)C2 | 13 | -3 | 114 | 75* | 22 | 71* | -2
CCCNC(=O)N1[C@H]2CC[C@@H]1C(C(=O)OC)=C(c1ccccc1)C2 | 5 | nt | 101 | -3 | -8 | nt | nt
CC(=O)OC1CCC2(C)C3CCC4(C)C(OC(C)=O)CCC4C3C(C)C2(O)C1 (stereo not given) | -3 | nt | nt | nt | nt | nt | nt
CCOc1ccc(N=C2SCCCN2C)cc1 | 13 | -7 | 102 | 40* | 18 | 66* | -3
COC(=O)C1=C(c2ccc(OC)c(OC)c2)C[C@@H]2CC[C@H]1N2C(=O)N1CCCCC1 | -8 | nt | 89 | -2 | -6 | nt | nt
CNC(=O)OCc1n(C)cc[n+]1C | -5 | -3 | 92 | 40* | -4 | 82* | -1
O=C(O)C1C(C(=O)O)C2(Cl)C(Cl)=C(Cl)C1(Cl)C2(Cl)Cl (stereo not given) | 27 | nt | 114 | 43* | 1 | 15* | -2
O=C(O)c1cccc2nc3ccccc3nc12 | -1 | 4 | 191 | 3 | 72* | nt | nt | A3G conf=24*;UDG ctr A3G=2
COc1ccc(CN2CCNCC2)c(OC)c1OC | 8 | -2 | 112 | 57*! | -3 | 62* | -2
COC(=O)c1ccccc1-n1c(C)nc2ccccc2c1=O | -6 | -4 | 101 | -1 | -7 | nt | nt
O=C1NC(=O)C(=Cc2cn(CCOc3ccc4c(c3)OCO4)c3ccccc23)C(=O)N1 | 4 | 28 | 123 | -3 | -1 | nt | nt
CC[C@]12C=CCN3CCC4(c5cc(Br)c(OC)cc5N(C)C4[C@@](O)(C(=O)OC)[C@@H]1OC(C)=O)C32 (stereo not given in full) | 7 | 2 | 88 | 62* | 16 | 70* | -4
C[N+]1(C)C2CCC1CC(OC(=O)c1c[nH]c3ccccc13)C2 (stereo not given) | -9 | nt | 86 | 72* | 18 | 84* | 2
COC(=O)C1=C(c2ccc(F)cc2F)C[C@@H]2CC[C@H]1N2C(=O)NCc1ccc(C(F)(F)F)cc1 | 1 | nt | 125 | 3 | 2 | nt | nt
Cc1ccc(N2C(=O)NC(=O)/C(=C\c3cc(C)n(-c4cc(C(=O)O)cc(C(=O)O)c4)c3C)C2=O)cc1 | -6 | 19 | 105 | 54* | 17 | 28* | 0
C=CCN1C(=O)/C(=C/c2ccc(Br)s2)C(=O)NC1=S | 46 | 13 | 103 | 46* | 26 | 29 | nt
SMILES | PfG6PD inh | M18AAP inhibitor | Yeast superoxide | APOBEC3A inh | A3G deaminase | APOBEC3A confirm | UDG A3A counter | others
O=[N+]([O-])c1cc([As](=O)(O)O)ccc1O | 4 | nt | 112 | 83* | 6 | 51* | -1
Cn1cccc1/C=C1\C(=O)NC(=O)N(Cc2ccco2)C1=O | 26 | 15 | nt | nt | nt | nt | nt
COc1cc2c(cc1OC)C(C1c3cc4c(cc3CCN1C)OCO4)OC2=O (stereo not given) | -6 | 6 | 103 | -6 | -5 | nt | nt
O=C1NC(=O)N(c2ccccc2)C(=O)/C1=C/C=C/c1ccco1 | 31 | 24 | 93 | 11 | 3 | nt | nt
O=[N+]([O-])c1ccccc1Cl | -5 | nt | 106 | -5 | -12 | nt | nt
C[C@]12CC[C@H]3[C@@H](CCC4=CC(=O)CC[C@@H]43)[C@@H]1CC[C@@H]2O | 2 | nt | 82 | -1 | -1 | nt | nt
CS(=O)(=O)c1ccc(C2=C(CNC(=O)c3nccs3)[C@H]3CC[C@@H](C2)N3Cc2ccccc2)cc1 | 5 | nt | nt | nt | nt | nt | nt
COC(=O)C1=C(c2cccc(C#N)c2)C[C@@H]2CC[C@H]1N2C(=O)NCCOc1ccccc1Cl | -1 | nt | 105 | -3 | -8 | nt | nt
O=C1NC(=O)C(Sc2ccccc2[N+](=O)[O-])C(=O)N1 | 50 | 27 | 104 | -3 | 46* | nt | nt | A3G conf=63*;UDG ctr A3G=-4
C[N+](C)(C)CCc1ccc(O)cc1 | -11 | 4 | 89 | 65* | 25 | 77* | 3
CCOC(=O)C(O)(c1ccc(N=c2ccccn2C)cc1)C(F)(F)F (stereo not given) | -11 | -6 | 93 | 44* | 13 | 32* | -3
C[N+]1(C)CCc2cc3c(cc2[C@H]1[C@@H]1OC(=O)c2c1ccc1c2OCO1)OCO3 | 27 | -6 | 110 | 46*! | 23 | 80* | 1
COc1ccc(N/N=C/c2c(O)n(-c3ccc(C)c(C)c3)c(=O)[nH]c2=O)cc1 | 11 | 4 | 84 | -2 | 51* | nt | nt | A3G conf=17;UDG ctr A3G=2
O=c1[nH]c(=O)n(-c2cccc3ccccc23)c(O)c1/C=N/N1CCCCCC1 | -1 | 1 | 90 | -2 | 68* | nt | nt | A3G conf=-4;UDG ctr A3G=1
C[C@H]1CC[C@H]2NCCN[C@H]2C1 | -14 | -10 | 90 | 62* | -6 | 3 | 2
O=C1CC=C2C3CC4N(CCC45c4ccccc4N1C25)CC3=CCO (stereo not given) | 5 | nt | nt | nt | nt | nt | nt
COC(=O)C(O)(c1ccc(NC(=S)NC(=O)c2ccccc2)cc1)C(F)(F)F (stereo not given) | 3 | -4 | 97 | 6 | 0 | nt | nt
COc1ccc(N/N=C/c2c(O)n(-c3cccc(C)c3)c(=O)[nH]c2=O)cc1 | -7 | 8 | 86 | 0 | 54* | nt | nt | A3G conf=24*;UDG ctr A3G=-4
CCN1C(=O)/C(=C\c2ccc([N+](=O)[O-])s2)C(=O)NC1=S | nt | 17 | nt | nt | nt | nt | nt
